We go through 14 compounds from PubChem BioAssay (EPA / NIEHS).

Structures are written as SMILES. Results filed as inconclusive are left out. Activity calls are given as the source filed them. The calls were made as follows: active = hit-call score of the fitted dose curve at least 0.9, where 1 is the maximum; inconclusive = response in the unintended direction; inactive = score below 0.9.

human Peroxisome Proliferator-activated Receptor alpha (PPARa), PPARA (gene 5465), sequence (Q07869 whole entry, looked up): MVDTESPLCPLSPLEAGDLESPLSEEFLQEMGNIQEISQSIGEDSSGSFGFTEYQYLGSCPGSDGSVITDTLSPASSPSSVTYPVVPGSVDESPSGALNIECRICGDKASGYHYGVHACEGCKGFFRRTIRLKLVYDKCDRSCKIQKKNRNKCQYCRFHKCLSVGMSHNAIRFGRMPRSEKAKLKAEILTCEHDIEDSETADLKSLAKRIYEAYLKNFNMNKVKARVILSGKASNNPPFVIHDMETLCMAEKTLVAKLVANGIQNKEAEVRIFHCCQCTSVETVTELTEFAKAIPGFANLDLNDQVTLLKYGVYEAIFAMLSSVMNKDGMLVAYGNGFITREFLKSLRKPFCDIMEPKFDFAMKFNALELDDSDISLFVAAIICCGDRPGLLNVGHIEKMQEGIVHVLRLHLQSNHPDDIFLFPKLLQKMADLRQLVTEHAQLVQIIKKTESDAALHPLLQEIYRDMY
Estrogen receptor (Homo sapiens) + Estrogen receptor beta (Homo sapiens), sequence (P03372 whole entry, looked up, the tested form may be a part): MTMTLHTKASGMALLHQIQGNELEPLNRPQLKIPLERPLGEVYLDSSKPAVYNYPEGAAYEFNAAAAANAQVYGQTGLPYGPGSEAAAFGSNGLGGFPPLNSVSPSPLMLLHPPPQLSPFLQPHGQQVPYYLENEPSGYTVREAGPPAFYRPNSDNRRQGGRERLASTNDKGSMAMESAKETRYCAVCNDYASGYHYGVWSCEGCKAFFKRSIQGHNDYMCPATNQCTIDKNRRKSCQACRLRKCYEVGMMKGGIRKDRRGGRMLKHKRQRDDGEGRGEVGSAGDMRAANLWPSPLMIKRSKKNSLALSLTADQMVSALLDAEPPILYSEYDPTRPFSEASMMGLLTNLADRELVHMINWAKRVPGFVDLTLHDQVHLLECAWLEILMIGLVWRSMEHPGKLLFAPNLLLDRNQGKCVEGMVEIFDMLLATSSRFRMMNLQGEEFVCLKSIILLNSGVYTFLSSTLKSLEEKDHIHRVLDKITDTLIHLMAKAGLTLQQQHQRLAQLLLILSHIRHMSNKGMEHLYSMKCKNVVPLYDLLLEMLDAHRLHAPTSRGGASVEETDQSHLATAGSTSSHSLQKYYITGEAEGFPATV
Estrogen receptor (Homo sapiens) + Estrogen receptor beta (Homo sapiens), sequence (Q92731 whole entry, looked up, the tested form may be a part): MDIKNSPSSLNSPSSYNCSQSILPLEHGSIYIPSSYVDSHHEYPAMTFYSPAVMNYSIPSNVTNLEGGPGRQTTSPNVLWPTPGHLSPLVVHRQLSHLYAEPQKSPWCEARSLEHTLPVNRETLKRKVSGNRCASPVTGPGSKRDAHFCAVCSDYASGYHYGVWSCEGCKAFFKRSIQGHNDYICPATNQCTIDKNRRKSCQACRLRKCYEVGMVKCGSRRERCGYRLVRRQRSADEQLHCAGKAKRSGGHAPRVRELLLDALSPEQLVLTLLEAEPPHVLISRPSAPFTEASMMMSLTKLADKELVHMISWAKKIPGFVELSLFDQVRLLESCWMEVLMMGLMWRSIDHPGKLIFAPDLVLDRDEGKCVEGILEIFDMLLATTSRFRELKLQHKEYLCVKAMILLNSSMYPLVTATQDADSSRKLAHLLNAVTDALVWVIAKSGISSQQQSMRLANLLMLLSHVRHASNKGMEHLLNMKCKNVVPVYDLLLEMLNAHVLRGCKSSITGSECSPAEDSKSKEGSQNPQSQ

The target in the first assay is Estrogen receptor (Homo sapiens) + Estrogen receptor beta (Homo sapiens) (UniProt P03372+Q92731). The assay can be described thus: OT_ER_ERaERb_1440: Odyssey Thera (OT) 24-hour HEK293T Protein-Complementation Assay for Estrogen Receptor-alpha/-beta Homodimer (AID 2283356).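 Also: heteromer of ER alpha and ER beta binding domains; hits raise reporter fluorescence and both agonists and antagonists give an increase.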 An outline of the steps:
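24 h exposure; HEK293T PCA cells with ERα/ERβ LBD fragments; signal rise in nuclear or whole-cell fluorescence over vehicle.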
For `O=C(NO)C1(NS(=O)(=O)c2ccc(Oc3ccc(F)cc3)cc2)CCOCC1`, the outcome was inactive.
For the compound `OCCOCCOCCO`, the result was inactive.
With `CCCCCCCCCCCCCCO`, the result was inactive.
With `CCCOc1ccc(S(=O)(=O)N2CCN(CC)CC2)cc1-c1nc2c(CC)n(Cc3ccccn3)nc2c(=O)[nH]1`, the outcome was inactive.
Still for that read-out and setting: the value for `NC(=O)NN=Cc1ccc([N+](=O)[O-])o1` was “inactive”.
For `CC(C)CCCCCCOC(=O)C1CCCCC1C(=O)OCCCCCCC(C)C` (configuration not stated), the result was inactive.
Take `OC(CCl)CCl`: the result was inactive.
Regarding `C[C@@H](Oc1ccc(CNC(=O)c2cccnc2Oc2ccc3c(c2)OCO3)c(F)c1)C(=O)O`, the outcome was inactive.
With `COc1cc2c(c(OC)c1OC)-c1ccc(OC)c(=O)cc1[C@@H](NC(C)=O)CC2`, the result was inactive.
For `CCCCN1C(=O)[C@@H]([C@H](O)C2CCCCC2)NC(=O)C12CCN(Cc1ccc(Oc3ccc(C(=O)O)cc3)cc1)CC2`, the result was inactive.
In the case of `Cc1ccc(S(=O)(=O)NC(=O)NN2CCCCCC2)cc1`, the result was inactive.
Still for that read-out and setting: the same measure for `OCc1ccccc1`: “inactive”.
Consider `CNC(C)=O`, for which the result was inactive.

Another assay addresses human Peroxisome Proliferator-activated Receptor alpha (PPARa), PPARA (gene 5465) (UniProt Q07869). Nature of the assay: NVS_NR_hPPARa: NovaScreen (NVS) Nuclear Receptor Binding Assay for human Peroxisome Proliferator-activated Receptor alpha (PPARa) (AID 2283359).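 Also: activity means loss of TR-FRET signal versus DMSO baseline.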 An outline of the steps:
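Chemicals were first screened in duplicate at 25 uM, and active ones were retested across concentration series. Binding was monitored by TR-FRET one hour after dosing, with decreased signal against DMSO counted as activity.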
On to `CCCCCCCC/C=C\CCCCCCCC(=O)OC[C@@H](O)[C@H]1OC[C@H](O)[C@H]1O`, for which the AC50 (usually the midpoint of the concentration-response curve, whichever way the signal moves) was 0.845 µM (active).
Regarding `CCCCCCCCCCCCCCO`, the call was inactive.
Turning to `OC(CCl)CCl`, the AC50 was 40.2 µM (active).
With `CCCCN1C(=O)[C@@H]([C@H](O)C2CCCCC2)NC(=O)C12CCN(Cc1ccc(Oc3ccc(C(=O)O)cc3)cc1)CC2`, the compound was called inactive.
